# PubChem BioAssay (NCATS)
# Records with an inconclusive call do not appear. Activity calls are given as the source filed them. Calls follow the shape of the dose curve; as a rule, active = well fitted cell-killing curve with a large enough effect; inconclusive = small, poorly fitted or top-dose-only effect; inactive = no such curve, though single readings can be large or run the other way. Starred links: 1 amine or outer side, 2 acyl side, 3 side chain; linkers in the order of their positions; H or OH if unused. Positions of bridges follow the written chain, without caps; N, C: chain ends. Non-standard residues stand in square brackets, D forms with d. Residues, ends and D or L forms follow the SMILES beside them. Chains are numbered I, II in the order given. Actinocin(9to1) = Cc1c2oc3c(C)ccc(C(=O)[*:1])c3nc-2c(C(=O)[*:2])c(N)c1=O; NMeV = CN[CH](C(=O)O)C(C)C; Sar = CNCC(=O)O
# Assay: qHTS of pediatric cancer cell lines to identify multiple opportunities for drug repurposing: Primary screen for Rh41 cells (AID 1347108); also: nearly all actives have a fitted effect of over 70% in size
# Conditions: Rh41 rhabdomyosarcoma viability, CellTiter-Glo luminescence, 48 h; series mostly up to 46 µM
# Excerpt: Drug repurposing or repositioning has been offered as a strategy for drug development in oncology programs. This approach has special potential for childhood cancers and other rare or orphan diseases, where the expected return on new drug development has been a disincentive to pharmaceuticals. […] In this project we exploit the poly-pharmacology of drugs to discover new indications via phenotypic screening of a panel of 19 well-characterized cell lines derived from solid tumors seen in children and adolescents. The goal is to identify approved drugs with previously unrecognized anticancer properties that has the potential to reveal new mechanisms and biological processes involved in carcinogenesis or drug resistance. We employed a titration-based paradigm (quantitative high-throughput screening or qHTS), where all compounds were tested at multiple concentrations for their effect on cell viability. Concentration-response curves (CRCs) were derived directly from the primary screen, and both potency and efficacy values were used to identify compounds with robust bioactivity profiles. We screened the NIH Chemical Genomics Center (NCGC) Pharmaceutical Collection (NPC) and Mechanism Interrogation Plate (MIPE) small molecule collections of approved and investigational compounds against these cell lines; and measured metabolically active cells after 48 hours of compound treatment as a proxy for cell viability. […] Assay Submitter: Nathalia J. Martinez, National Center for Advancing Translational Sciences, National Institutes of Health, Rockville, MD, USA; email: natalia.martinez@nih.gov Shen, M et al. Quantitative high-throughput phenotypic screening of pediatric cancer cell lines identifies multiple opportunities for drug repurposing. Oncotarget 2017 Dec 19;9(4):4758-4772. PMID 29435139.
# The cells were obtained from University of North Carolina (UNC), Pediatric Preclinical Testing Program (PPT), and Coriell Institute (CI). qHTS cell viability assay: Cells were assayed in growth media at a density of 500-1,000 cells/well. Five microliters of cells were dispensed into 1,536-well, white, solid-bottom, TC-treated plates (Greiner Bio One) using a multidrop dispenser and incubated at 37 degrees C, 5% CO2, under a humidified atmosphere for 5 hours. Twenty-three nanoliters of compounds and controls (neutral control DMSO or positive control bortezomib at final concentration of 2.3 µM) were subsequently transferred by Kalypsys pintool. For primary screens, the MIPE collection was tested at 11-point dilutions (final concentrations range from 0.78 nM to 46 µM) and the NPC collection at 8-point dilutions (final concentrations range from 0.59 nM to 46 µM). Compounds tested in follow-up screens were assayed at 11-point dilutions. Cells were incubated for 48 hours, followed by addition of 3 µL of CellTiter-Glo (Promega). After a 15 min incubation at room temperature, samples were analyzed for luminescence intensity using a ViewLux High-throughput CCD imager equipped with clear filters.
# Potency is read from the fitted curve at half-maximal effect.
row,Compound,Potency
1,CC(=O)[C@]1(O)Cc2c(O)c3c(c(O)c2[C@@H](O[C@H]2C[C@H](N)[C@@H](O)[C@H](C)O2)C1)C(=O)c1ccccc1C3=O,0.935 µM (active)
2,Cn1cnc2c(F)c(Nc3ccc(Br)cc3F)c(C(=O)NOCCO)cc21,inactive
3,CCS(=O)(=O)Nc1ccc2[nH]c(O)c(C(=Nc3ccc(CN4CCCCC4)cc3)c3ccccc3)c2c1,0.743 µM (active)
4,C[C@@]12C(=O)OC(=O)[C@@]1(C)C1CCC2O1,3.72 µM (active)
5,CC(=O)N1CCN(c2ccc(OCc3nn(C)c(C)c3-c3cccc4c(CCCOc5cccc6ccccc56)c(C(=O)O)n(Cc5cccnc5)c34)cc2)CC1,0.743 µM (active)
6,O=C(c1ccc(F)cc1)N1CCC[C@H](c2nc(-c3ccc(F)cc3)no2)C1,inactive
7,CC[C@H]1OC(=O)[C@H](C)[C@@H](O[C@H]2C[C@@](C)(OC)[C@@H](O)[C@H](C)O2)[C@H](C)[C@@H](O[C@@H]2O[C@H](C)C[C@H](N(C)C)[C@@H]2O)[C@](C)(OC)C[C@@H](C)C(=O)[C@H](C)[C@@H](O)[C@]1(C)O,inactive
8,CCCCOc1ccc(C(=O)Nc2ccc(F)cc2F)cc1,inactive
9,C=C1C(=O)O[C@H]2[C@@H]1CCC(C)=CCC[C@@]1(C)O[C@@H]21,11.8 µM (active)
10,COc1cc(C(=O)NC2CCN(C)CC2)ccc1Nc1ncc2c(n1)N(C1CCCC1)CCC(=O)N2C(C)C,14.8 µM (active)
11,CC(=O)N[C@H]1[C@@H]([C@H](O)[C@H](O)CO)OC(C(=O)O)=C[C@@H]1N=C(N)N,inactive
12,Cn1cc(C[C@@H](N)C(=O)O)c2ccccc21,inactive
13,CCN(CC)CCNC(=O)c1c(C)[nH]c(C=C2C(=O)Nc3ccc(F)cc32)c1C,13.6 µM (active)
14,CCC(C(=O)O)C1CCC(C)C(C(C)C(O)C(C)C(=O)C(CC)C2OC3(C=CC(O)[C@@]4(CC[C@](C)(C5CC[C@@](O)(CC)C(C)O5)O4)O3)C(C)CC2C)O1 (stereo not given in full),3.72 µM (active)
15,CCC(C=C[C@@H]1OC(=O)C=C[C@H]1C)=C[C@H](C)CC=CC(C)=C[C@@H](C)C(=O)[C@@H](C)[C@H](O)[C@@H](C)CC(C)=CC(=O)O,0.0247 µM (active)
16,CCC[C@H]1C[C@H](C(=O)N[C@@H]([C@@H]2O[C@@H](SC)[C@@H](O)[C@@H](O)[C@@H]2O)[C@H](C)Cl)N(C)C1,inactive
17,Oc1cc2c(cc1O)C1c3ccc(O)c(O)c3OCC1(O)C2 (stereo not given),inactive
18,CCN(CC)Cc1ccc2cc(COC(=O)Nc3ccc(C(=O)NO)cc3)ccc2c1,0.935 µM (active)
19,COc1cc(C)c(Sc2cnc(NC(=O)c3ccc(CNC(C)C(C)(C)C)cc3)s2)cc1C(=O)N1CCN(C(C)=O)CC1 (stereo not given),7.43 µM (active)
20,Cc1cn([C@@H]2O[C@H](CO)[C@@H](O)[C@H]2F)c(=O)[nH]c1=O,inactive

row,Compound,Potency
1,Cc1ccccc1C(=O)Nc1ccc(C(=O)N2CCCC(O)c3cc(Cl)ccc32)c(C)c1 (stereo not given),inactive
2,O=C1NC(O)CCN1[C@@H]1O[C@H](CO)[C@H](O)[C@H]1O (stereo not given in full),inactive
3,COc1cc(C=CC(=O)CC(=O)C=Cc2ccc(O)c(OC)c2)ccc1O,30.3 µM (active)
4,CN(N=O)C(=O)N[C@H]1C(O)OC(CO)[C@@H](O)[C@H]1O (stereo not given in full),inactive
5,C=CC1=C(C(=O)O)N2C(=O)[C@@H](NC(=O)C(=NO)c3csc(N)n3)[C@H]2SC1,inactive
6,CN(C)c1ccc(C(=O)NCCCCCCC(=O)NO)cc1,0.935 µM (active)
7,CCCCCCCN(CC)CCCC(O)c1ccc(NS(C)(=O)=O)cc1 (stereo not given),inactive
8,NC[C@H]1O[C@H](O[C@H]2[C@@H](O)[C@@H](O[C@H]3O[C@H](CO)[C@@H](O)[C@H](N)[C@@H]3O)[C@H](N)C[C@@H]2N)[C@H](N)C[C@H]1O,inactive
9,COc1ccc(S(=O)(=O)Nc2cc(-c3c(O)ccc4ccccc34)c(O)c3ccccc23)cc1,18.7 µM (active)
10,COc1cc(O)c2c(c1)C1OC1C[C@H](O)[C@H](O)C(=O)C=CC[C@H](C)OC2=O (stereo not given in full),11.8 µM (active)
11,C=Cc1c(C)c2cc3nc(cc4[nH]c(cc5nc(cc1[nH]2)C(C)=C5CCC(=O)O)c(CCC(=O)OC)c4C)[C@@]1(C)C3=CC=C(C(=O)OC)[C@H]1C(=O)OC,0.0743 µM (active)
12,Cc1cnc(Nc2ccc(N3CCN(C)CC3)cc2)nc1Nc1cccc(S(=O)(=O)NC(C)(C)C)c1,5.9 µM (active)
13,COc1cccc2c1C(=O)c1c(O)c3c(c(O)c1C2=O)C[C@@](O)(C(=O)CO)C[C@H]3O[C@H]1C[C@H](N)[C@H](O)[C@H](C)O1,0.743 µM (active)
14,CC(=O)OCC(=O)[C@@]12N=C(C)O[C@H]1C[C@H]1[C@@H]3CCC4=CC(=O)C=C[C@]4(C)[C@@H]3[C@@H](O)C[C@@]12C,inactive
15,"Cc1c2oc3c(C)ccc(C(=O)NC4C(=O)NC(C(C)C)C(=O)N5CCCC5C(=O)N(C)CC(=O)N(C)C(C(C)C)C(=O)OC4C)c3nc-2c(C(=O)NC2C(=O)NC(C(C)C)C(=O)N3CCCC3C(=O)N(C)CC(=O)N(C)C(C(C)C)C(=O)OC2C)c(N)c1=O (stereo not given) (I: TVP[Sar][NMeV] / II: TVP[Sar][NMeV]; ester I:1-I:C, II:1-II:C; linker I:N-II:N via Actinocin(9to1); configuration not given here)",0.001 µM (active)
16,Cc1nc(NC(=O)N2CCC[C@@H]2C(N)=O)sc1-c1ccnc(C(C)(C)C(F)(F)F)c1,4.18 µM (active)
17,CC(Oc1ccc(O)cc1)(P(=O)(O)O)P(=O)(O)O,inactive
18,CC(C)N1[N]C(=C2C=c3cc(O)ccc3=N2)c2c(N)ncnc21,1.05 µM (active)
19,C=CCNc1c(O)cc2c(O)c1C[C@@H](C)C[C@H](OC)[C@@H](O)[C@@H](C)C=C(C)[C@H](OC(N)=O)[C@@H](OC)C=CC=C(C)C(=O)N2,2.35 µM (active)
20,Nc1nc(=O)n([C@H]2C[C@H](O)[C@@H](CO)O2)cc1F,inactive
